The results in this text go back to PubChem BioAssay.

For orientation: AC50 means the concentration giving half of the maximal activity seen. What is called viability is a read-out of living cells in per cent, often relative to untreated cells.

The nature of assay [1]: viability loss in pontine glioma line – cell-based, SU-DIPG-XIII, MIPE4.0, CellTiter-Glo, qHTS, dose response (AID 1347061; cut-off not given, nearly all actives have AC50 up to about 37 µM;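 also: cells exposed to compound for 48 hours before readout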). As to conditions: CellTiter-Glo ATP luminescence. Background: Cellular ATP, detected with luciferase, serves as a proxy for viable cell number.
The nature of assay [2]: viability loss in pontine glioma line – cell-based, JHH-DIPG-1, MIPE4.0, CellTiter-Glo, qHTS, dose response (AID 1347062; cut-off not given, nearly all actives have AC50 up to about 27 µM;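 as to AC50: cells exposed to compound for two days before readout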). Conditions: JHH-DIPG-1 viability, CellTiter-Glo ATP luminescence.
Assay [3] can be described thus: viability loss in pontine glioma line – cell-based, SU-DIPG-IV, MIPE4.0, CellTiter-Glo, qHTS, dose response (AID 1347063; cut-off not given, nearly all actives have AC50 up to about 30 µM;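 also: compound exposure lasted 48 hours before the viability readout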). Conditions: CellTiter-Glo ATP luminescence.
Assay [4] can be described thus: viability loss in pontine glioma line – cell-based, SU-DIPG-XIII, MIPE5.0, CellTiter-Glo, qHTS, dose response (AID 1347064; cut-off not given, nearly all actives have AC50 up to about 23 µM;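 as to AC50: cells exposed to compound for 48 hours before the viability read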). Conditions: CellTiter-Glo ATP luminescence.
Assay [5] can be described thus: viability loss in pontine glioma line – cell-based, SU-DIPG-XXV, MIPE5.0, CellTiter-Glo, qHTS, dose response (AID 1347065; cut-off not given, nearly all actives have AC50 up to about 26 µM;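 also: cells exposed to compound for 48 hours before ATP readout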). As to conditions: CellTiter-Glo ATP luminescence.
Assay [6] in a line: growth inhibition of DIPG cells – cell-based, MIPE4.0 library, CellTiter-Glo luminescence, qHTS (AID 1347066; cut-off not given, nearly all actives have AC50 up to about 30 µM;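 also: cells exposed to compound for 48 hours before readout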). Conditions: SU-DIPG-VI viability, CellTiter-Glo ATP luminescence.
Assay [7] is described as follows: JHH-DIPG-1 glioma cell viability, MIPE5.0 library, CellTiter-Glo luminescence, qHTS (AID 1347067; cut-off not given, nearly all actives have AC50 up to about 26 µM;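 also: cells exposed to compound for 48 hours before readout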). Conditions: JHH-DIPG-1 glioma viability, CellTiter-Glo ATP luminescence.
The nature of assay [8]: growth inhibition of DIPG cells – cell-based, MIPE5.0 library, qHTS (AID 1347068; cut-off not given, nearly all actives have IC50 up to about 30 µM). Conditions: SU-DIPG-XXV viability. (In general: Quantitative high-throughput screening tests each substance at several concentrations.)
A short description of assay [9]: viability loss with induced miR-34 in A549 – imaging, A549 dox-inducible miR-34, nuclei and caspase counts, primary screen (AID 1347080;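 active = compounds whose cell count with miR-34 switched on is under 0.7 times the count with it off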). As to conditions: A549 miR-34 inducible, Hoechst nuclei count, 48 h.
Assay [10] is described as follows: MELAS cybrid and Rieske KO viability enhancers – cell-based, MELAS cybrids, Rieske KO mouse fibroblasts, CellTiter-Glo, primary screen (AID 1508586;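 active = mean z-score across replicates of 1.96 or higher in either the MELAS or the Rieske mutant cell line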;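 also: z relative to plate mean and SD of compound and empty wells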). As to conditions: low glucose.
The nature of assay [11]: compounds altering HSF1 focus formation in cells – imaging, Selleck Cancer Library (AID 1347162; in the data active = plate-normalised HSF1 focus index below about 0.46). As to conditions: human cells, HSF1 nuclear foci imaging, at 10 µM; SSMD: measured here: HSF1 foci SSMD mean; cell count: measured here: cell number; plate-normalised HSF1 focus index: stronger effect = lower value.
A short description of assay [12]: drug combination growth inhibition, ovarian cancer – cell-based, oncology-focused library, rucaparib conditional, profiling panel (AID 1508598). As to conditions: patient-derived ovarian cancer cells, CellTiter-Glo viability, 144 h, stronger effect = lower value.
The mark [13] stands for this setting: stronger effect = lower value, cell number ratio, induced over uninduced.
Where [14] appears, read: measured here: relative caspase fold change +Dox/-Dox.
[15] abbreviates: measured here: total cells with miR-34 induction, stronger effect = lower value.
Setting [16] is: measured here: total cells without miR-34 induction.

Inconclusive results are not listed. Activity calls are given as the source filed them.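 The calls were made as follows, unless noted: active = normalized viability below 100% at a tested concentration; inactive = the rest.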

With `CCN(CC)CCn1c(=O)c(Cc2ccc(OC)cc2)nc2ccccc21`, the call in assay [1], in assay [2], in [3], in assay [4], in assay [5] and in assay [6] was inactive. The call in assay [7] and in assay [8] was inactive. Further, the fold change in assay [9] (setting [13]) was 0.991 (inactive); in [9] (setting [14]), 1.5. The cell count in assay [9] (setting [15]) is 9100; in assay [9] (setting [16]) it was 9170.
Regarding `CO[C@H]1/C=C/O[C@@]2(C)Oc3c(C)c(O)c4c(O)c(c5c(c4c3C2=O)=NC2(CCN(CC(C)C)CC2)N=5)NC(=O)/C(C)=C/C=C/[C@H](C)[C@H](O)[C@@H](C)[C@@H](O)[C@@H](C)[C@H](OC(C)=O)[C@@H]1C`, the molecule was called inactive in [1], in assay [2], in [3] and in assay [4].
Regarding `C[C@@]12C(=O)OC(=O)[C@@]1(C)C1CCC2O1`, the AC50 in [1] was 1.66 µM (active); in [2] it was 2.64 µM (active); in [3], 1.48 µM (active).
For the molecule `O=C(NCc1ccncc1)C12C[C@H]3C[C@@H](C1)CC(c1ccc(Cl)cc1)(C3)C2`, the AC50 in assay [1] was 14.8 µM (active).
Take `O=S(=O)(N=Cc1c(O)ccc2ccccc12)c1cccs1`: the molecule was classed as inactive in [1] and in assay [2]. Also, the AC50 in [3] was 9.35 µM (active).
Take `COc1cc(OC)c2c(=O)[nH]c(-c3cc(C)c(OCCO)c(C)c3)nc2c1`: the outcome in assay [8] was inactive. Also, the fold change in [9] (setting [13]) is 0.96 (inactive); in assay [9] (setting [14]) it was 0.714. In addition, the results for the cell count in [9] (setting [15]) and in assay [9] (setting [16]) were 7650 and 7970, respectively. In addition, the z-score in assay [10] (MELAS cybrid survival, CellTiter-Glo 48 h, stronger effect = higher value) is -0.573 (inactive); in [10] (Rieske KO mouse fibroblast survival, CellTiter-Glo 72 h) it was -1.26.
In the case of `Cc1cc(OCCCc2c(C(=O)O)n(Cc3cccnc3)c3c(-c4c(COc5ccc(N6CCN([S+](C)(=O)[O-])CC6)cc5)nn(C)c4C)cccc23)cc(C)c1Cl`, the molecule was classed as inactive in assay [1] and in [2]. Moreover, in [3], the AC50 is 20.9 µM (active).
On to `CCOc1cc2ncc(C#N)c(Nc3ccc(F)c(Cl)c3)c2cc1NC(=O)/C=C/CN(C)C`, for which the call in assay [1] was inactive. Moreover, the AC50 in assay [2] was 7.43 µM (active); in assay [3], 0.833 µM (active); in assay [4], 5.9 µM (active); in assay [5], 0.934 µM (active); in assay [7] it was 9.34 µM (active). In [11], this molecule showed an SSMD of 3.17. This molecule also yielded a cell count in [11] of 7120. The plate-normalised HSF1 focus index in assay [11] is 1.19 (inactive). The viability in assay [12] (at 0.000305 µM, OCI-C5x cells, with rucaparib 10 µM, 100% = cells with rucaparib alone) is 117% (inactive); in assay [12] (at 0.000305 µM, OCI-C5x cells, without rucaparib), 129% (inactive); in [12] (at 0.000305 µM, OCI-P5x cells, with rucaparib 20 µM, 100% = cells with rucaparib alone) it was 106% (inactive); in assay [12] (at 0.000305 µM, OCI-P5x cells, without rucaparib) it was 117% (inactive); in assay [12] (at 0.00122 µM, OCI-C5x cells, with rucaparib 10 µM, 100% = cells with rucaparib alone) it was 115% (inactive); in [12] (at 0.00122 µM, OCI-C5x cells, without rucaparib), 115% (inactive). For the same molecule, the viability in [12] (at 0.00122 µM, OCI-P5x cells, with rucaparib 20 µM, 100% = cells with rucaparib alone) was 105% (inactive); in [12] (at 0.00122 µM, OCI-P5x cells, without rucaparib), 119% (inactive); in assay [12] (at 0.00488 µM, OCI-C5x cells, with rucaparib 10 µM, 100% = cells with rucaparib alone), 105% (inactive); in assay [12] (at 0.00488 µM, OCI-C5x cells, without rucaparib), 126% (inactive); in assay [12] (at 0.00488 µM, OCI-P5x cells, with rucaparib 20 µM, 100% = cells with rucaparib alone), 112% (inactive); in [12] (at 0.00488 µM, OCI-P5x cells, without rucaparib) it was 121% (inactive). Besides, the viability in assay [12] (at 0.0195 µM, OCI-C5x cells, with rucaparib 10 µM, 100% = cells with rucaparib alone) was 104% (inactive); in assay [12] (at 0.0195 µM, OCI-C5x cells, without rucaparib), 122% (inactive); in assay [12] (at 0.0195 µM, OCI-P5x cells, with rucaparib 20 µM, 100% = cells with rucaparib alone), 67.4% (active); in [12] (at 0.0195 µM, OCI-P5x cells, without rucaparib), 81.4% (active); in assay [12] (at 0.0781 µM, OCI-C5x cells, with rucaparib 10 µM, 100% = cells with rucaparib alone) it was 89.4% (active); in assay [12] (at 0.0781 µM, OCI-C5x cells, without rucaparib) it was 103% (inactive). Also, the viability in assay [12] (at 0.0781 µM, OCI-P5x cells, with rucaparib 20 µM, 100% = cells with rucaparib alone) is 104% (inactive); in assay [12] (at 0.0781 µM, OCI-P5x cells, without rucaparib), 117% (inactive); in [12] (at 0.313 µM, OCI-C5x cells, with rucaparib 10 µM, 100% = cells with rucaparib alone) it was 33.8% (active); in assay [12] (at 0.313 µM, OCI-C5x cells, without rucaparib), 83.6% (active); in assay [12] (at 0.313 µM, OCI-P5x cells, with rucaparib 20 µM, 100% = cells with rucaparib alone) it was 87.8% (active); in assay [12] (at 0.313 µM, OCI-P5x cells, without rucaparib) it was 103% (inactive). Also, the viability in [12] (at 1.25 µM, OCI-C5x cells, with rucaparib 10 µM, 100% = cells with rucaparib alone) is 17.6% (active); in assay [12] (at 1.25 µM, OCI-C5x cells, without rucaparib) it was 47.6% (active); in [12] (at 1.25 µM, OCI-P5x cells, with rucaparib 20 µM, 100% = cells with rucaparib alone), 66.1% (active); in [12] (at 1.25 µM, OCI-P5x cells, without rucaparib) it was 91.8% (active); in assay [12] (at 5 µM, OCI-C5x cells, with rucaparib 10 µM, 100% = cells with rucaparib alone), 1.66% (active); in [12] (at 5 µM, OCI-C5x cells, without rucaparib) it was 3.35% (active). Moreover, the viability in [12] (at 5 µM, OCI-P5x cells, with rucaparib 20 µM, 100% = cells with rucaparib alone) is 1.19% (active); in [12] (at 5 µM, OCI-P5x cells, without rucaparib), 1.58% (active).
